High-throughput results (PubChem)
LASV entry inh = Lassa virus entry inhibition. Lassa virus pseudotype entry inhibition, cell reporter. AID 540256. hit rate 1.2% among 300,000. Potency, µM (doses to about 37.9 µM), without a hit: at the top dose activity change, negative = inhibition, usual class: inhibitors; calls by dose curve; tested in HEK293 cells; note: potency is the fitted concentration of half-maximal effect; % is set by controls: 0 for no effect and ±100 for the full control effect; nearly all actives have a fitted effect of over 50% in size
Shiga inhibitor = blocks Shiga toxin action in Vero cells | Vero cells, Shiga toxin protein synthesis inhibition reporter | inhibition, % at 38.7 µM | hit rate 9.2% among 290,000 | AID 2315; in the data active = inhibition mostly above about 28%, no sharp cut-off; inactive = mostly below about 43%; note: 0% is about no effect
Marburg entry inh = inhibitors of Marburg virus binding or cell entry | Marburg virus pseudotyped entry inhibition, cell reporter | Potency, µM (top dose mostly 37.8 µM), for inactives: at the top dose activity change, negative = inhibition, most hits filed as inhibitors | hit rate 1.8% among 300,000 | AID 540276; calls by dose curve; tested in HEK293 cells; note: potency is the fitted concentration of half-maximal effect; % is set by controls: 0 for no effect and ±100 for the full control effect
Cycloheximide cs = counter-screen hit for Shiga toxin inhibitors, cycloheximide. cell reporter, cycloheximide protein synthesis inhibition counterscreen. max response, %. hit rate 12% among 300,000; in the data active = max response mostly above about 13%, no sharp cut-off; inactive = mostly below about 14%; note: read at 38.3 µM for the half of the compounds with a filed dose; 0% is about no effect
Numbers without * were called inactive; [ ] = another dose, or the depositor's remark. Shown are actives, neighbours in structure and some others; about 12% of the full set was active somewhere.

How did CCn1cc(C(=O)Nc2sc(C)c(C)c2C(=O)OC)cn1 do in these assays?
LASV entry inh: 6%; Shiga inhibitor: 25*; Marburg entry inh: inconclusive; Cycloheximide cs: 9

How did Cc1cc(NC(=O)c2ccccc2Cl)ccc1NC(=O)c1ccccc1Cl do in these assays?
Cycloheximide cs: -2

What do the screens show for `CC(C)c1ccc(CNc2ncc(Br)cn2)cc1`?
Shiga inhibitor: 32*; Cycloheximide cs: 17*

How did O=C(CCN1CCN(c2ccccc2F)CC1)Nc1ccccc1F do in these assays?
LASV entry inh: 0%; Shiga inhibitor: 34; Marburg entry inh: -13%; Cycloheximide cs: 18*

Results for N/C(=N\OC(=O)CCCOc1ccccc1)c1ccncc1 ?
LASV entry inh: -8%[46.1 µM]; Shiga inhibitor: 19; Marburg entry inh: 1%[46.1 µM]; Cycloheximide cs: -3

What do the screens show for `O=C(CSc1ccc(Cl)cc1)N/N=C/c1cccnc1`?
LASV entry inh: -19%; Shiga inhibitor: -5; Marburg entry inh: 7%; Cycloheximide cs: -2

Results for O=C(N/N=C/c1cc(Cl)ccc1O)c1cccnc1 ?
LASV entry inh: inconclusive; Shiga inhibitor: 25; Marburg entry inh: inconclusive; Cycloheximide cs: 13*

Results for COc1ccc(C(=O)COC(=O)c2cccnc2Cl)c(OC)c1 ?
LASV entry inh: 28%; Shiga inhibitor: 72*; Marburg entry inh: 24%[46.1 µM]; Cycloheximide cs: 38*

What do the screens show for `O=C(Nc1cccc(Cl)c1)c1cc(-c2ccccc2)on1`?
LASV entry inh: 15%[46.1 µM]

How did O=C(c1cc(-c2ccc3c(c2)OCO3)on1)N1CCCCC1 do in these assays?
LASV entry inh: 2.8µM*; Shiga inhibitor: 55*; Marburg entry inh: inconclusive; Cycloheximide cs: 25*

What do the screens show for `COc1cc(/C=N/NC(=O)c2cc3ccccc3cc2O)ccc1OCCN1CCCCC1`?
LASV entry inh: 12%; Shiga inhibitor: active; Marburg entry inh: inconclusive; Cycloheximide cs: 42*

How did COC(=O)c1ccc2[nH]c(C)cc(=O)c2c1 do in these assays?
LASV entry inh: 6%; Shiga inhibitor: 30; Marburg entry inh: -1%; Cycloheximide cs: -3

Results for CC/C(=N\N1CCCCCC1)c1c(O)n(-c2ccccc2C)c(=O)[nH]c1=O ?
LASV entry inh: 10µM*; Shiga inhibitor: -3; Marburg entry inh: -21%; Cycloheximide cs: -7

How did Cc1ccc(CNc2ccc(-c3nc(-c4ccco4)no3)cc2[N+](=O)[O-])cc1 do in these assays?
LASV entry inh: -4%[46.1 µM]; Marburg entry inh: -9%[46.1 µM]

How did O=C(N=C1SCC(=O)N1c1ccccc1)c1ccco1 do in these assays?
LASV entry inh: -2%; Shiga inhibitor: 47; Marburg entry inh: inconclusive; Cycloheximide cs: 31*

Results for Cn1c(=N)n(CC(=O)c2ccc(Br)s2)c2ccccc21 ?
LASV entry inh: inconclusive; Shiga inhibitor: 2; Marburg entry inh: inconclusive; Cycloheximide cs: 18

Results for COc1cccc2cc(C(=O)Oc3ccccc3)c(=O)oc12 ?
Shiga inhibitor: -14; Cycloheximide cs: -2

What do the screens show for `Cc1sc(NC(=S)NC(=O)c2ccccc2)c(C#N)c1C`?
LASV entry inh: 0%; Marburg entry inh: inconclusive

What do the screens show for `O=C(COc1cccc2cccnc12)Nc1nccs1`?
LASV entry inh: inconclusive; Shiga inhibitor: 53*; Marburg entry inh: 8%; Cycloheximide cs: 33*

What do the screens show for `COCCC(=O)N1CCC(Oc2ccc(C(=O)N(C)C3CCCCC3)cc2)CC1`?
Cycloheximide cs: 12*

How did COc1cccc(Oc2nnnn2-c2ccccc2)c1 do in these assays?
LASV entry inh: 18%; Shiga inhibitor: 146; Marburg entry inh: 0%; Cycloheximide cs: 33*

Results for COc1ccc(NC(=O)C(=O)NNC(=O)c2cccs2)c(OC)c1 ?
LASV entry inh: 10%; Shiga inhibitor: 8; Marburg entry inh: 5%; Cycloheximide cs: -3

Results for CCc1ccc2c(COC(=O)c3n[nH]c4ccccc34)cc(=O)oc2c1 ?
LASV entry inh: -21%; Shiga inhibitor: 94*; Marburg entry inh: inconclusive; Cycloheximide cs: 46*

Results for CC(=O)c1ccc(NC(=O)COC(=O)c2ccccc2N=Nc2ccc(N(C)C)cc2)cc1 ?
LASV entry inh: -23%; Shiga inhibitor: 99*; Marburg entry inh: inconclusive; Cycloheximide cs: 49*

How did O=C(NCCCN1CCOCC1)c1sc2ccccc2c1Cl do in these assays?
Shiga inhibitor: 47*; Cycloheximide cs: 39*

How did COc1cc(CNc2ccc3[nH]c(=O)[nH]c3c2)cc(Cl)c1OCc1ccc(F)cc1 do in these assays?
LASV entry inh: -1%[46.1 µM]; Marburg entry inh: inconclusive

What do the screens show for `Cc1cc(=O)oc2cc(OCc3cn(CC(=O)c4ccc(O)cc4)nn3)ccc12`?
LASV entry inh: 2%[46.1 µM]

How did COc1ccc(NC(=O)N2CCCc3ccccc32)cc1 do in these assays?
LASV entry inh: inconclusive; Shiga inhibitor: 122*; Marburg entry inh: 4%; Cycloheximide cs: 18*

Results for CC1(C)CC2CC(C)(CN2C(=O)COC(=O)c2ccc(Cl)c(N)c2)C1 (stereo not drawn) ?
LASV entry inh: -13%; Shiga inhibitor: -8; Marburg entry inh: 1%; Cycloheximide cs: -6

Results for CC(C)(C)c1ccc(Cn2nnc3c(=O)[nH]c(C4CCCN(C(=O)c5cccs5)C4)nc32)cc1 (stereo not drawn) ?
LASV entry inh: -24%; Shiga inhibitor: 2; Marburg entry inh: -28%; Cycloheximide cs: -4

Results for O=C1NCCCN1Cc1ccc(F)cc1 ?
LASV entry inh: -10%; Shiga inhibitor: -4; Marburg entry inh: 0%; Cycloheximide cs: -1

How did Cc1ccc2scc(N3CCN(C)CC3)c(=O)c2c1 do in these assays?
LASV entry inh: 12%[46.1 µM]; Shiga inhibitor: 83*; Cycloheximide cs: 48*

What do the screens show for `O=c1oc2ccccc2cc1-c1nc(-c2cccs2)no1`?
LASV entry inh: 4%[46.1 µM]

What do the screens show for `O=C(CN1CCOCC1)Nc1ccc2c(c1)CCC2`?
Shiga inhibitor: 34; Cycloheximide cs: 17*

How did CCOC(=O)C(SP(=S)(OC)OC)c1ccccc1 (stereo not drawn) do in these assays?
Shiga inhibitor: 2; Cycloheximide cs: 6

How did CCOc1ccc2oc(C(=O)O)c(C)c2c1 do in these assays?
LASV entry inh: 18%; Shiga inhibitor: 23; Marburg entry inh: 0%[46.1 µM]; Cycloheximide cs: 26*

Results for O=S(=O)(Nc1cc(O)cc2cccnc12)c1ccc(Cl)s1 ?
Shiga inhibitor: -14; Cycloheximide cs: -11

What do the screens show for `Fc1ccccc1OCCn1c(=S)[nH]c2ccccc21`?
LASV entry inh: 4%; Shiga inhibitor: 28*; Marburg entry inh: 17%; Cycloheximide cs: 24*

Results for Clc1ccc(-c2nc3ccncc3[nH]2)cc1 ?
LASV entry inh: 21%; Shiga inhibitor: 59*; Marburg entry inh: 11%; Cycloheximide cs: 82*

What do the screens show for `COc1ccc(C2(C(=O)c3ccccc3)C(=O)c3ccccc3C2=O)cc1`?
Shiga inhibitor: 37; Cycloheximide cs: 14*
